# Experimental data taken from the supplement of paper PMC8728848.
# The sample as a whole holds a higher share of the strongest signals than the screen did.
# B1: XTP3-B-MRH1 (Homo sapiens), Q96DZ1 (protein)
# chain: LLEPLFKQSSCSYRIESYWTYEVCHGKHIRQYHEEKETGQKINIHEYYLGNMLAKNLLFEKEREAEEKEKSNEIPTKNIEGQMTPYYPVGMGNGTPCSLKQNRPRSSTVMYICHPESKHEILSVAEVTTCEYEVVILTPLLCSHPKYRFRA
# How the values were obtained:
# Assay in all cases: glycan array binding signal (z-score within array); higher = stronger binding
# Conditions in all cases: glycan notation: IUPAC condensed, linker removed
# [1] = molecular target: Fuc(a1-2)Gal(b1-3)[Fuc(a1-4)]GlcNAc(b1-2)Man(a1-3)[Fuc(a1-2)Gal(b1-3)[Fuc(a1-4)]GlcNAc(b1-2)Man(a1-6)]Man(b1-4)GlcNAc(b1-4)[Fuc(a1-6)]GlcNAc(b1-4)[Fuc(a1-6)]GlcNAc
# Procedure, shortened: (§1)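 Columns mapping to the same glycan were averaged after glycan names were converted to IUPAC-condensed notation. The data come from 3228 arrays in the Consortium for Functional Glycomics database, limited to those with an available protein sequence. Binding is reported as a within-array Z-score averaged across arrays of one protein sequence and across linkers.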
# [2] = molecular target: Fuc(a1-2)Gal(b1-3)[Fuc(a1-4)]GlcNAc(b1-3)[Gal(b1-4)GlcNAc(b1-6)]Gal(b1-4)Glc
# Procedure, shortened: as §1
# [3] = molecular target: Fuc(a1-2)Gal(b1-4)Fuc(a1-3)]GlcNAc(b1-2)Man(a1-3)[Fuc(a1-2)Gal(b1-4)[Fuc(a1-3)]GlcNAc(b1-2)Man(a1-6)]Man(b1-4)GlcNAc(b1-4)GlcNAc
# Procedure, shortened: as §1
# [4] = molecular target: Fuc(a1-2)Gal(b1-4)[Fuc(a1-3)]GlcNAc(b1-3)Gal(b1-4)[Fuc(a1-3)]GlcNAc
# Procedure, shortened: as §1
# [5] = molecular target: Fuc(a1-2)[Gal(a1-3)]Gal(b1-3)GlcNAc(b1-2)Man(a1-3)[Fuc(a1-2)[Gal(a1-3)]Gal(b1-3)GlcNAc(b1-2)Man(a1-6)]Man(b1-4)GlcNAc(b1-4)[Fuc(a1-6)]GlcNAc
# Procedure, shortened: as §1
# [6] = molecular target: Fuc(a1-2)[Gal(a1-3)]Gal(b1-4)GlcNAc(b1-3)[Fuc(a1-2)[Gal(a1-3)]Gal(b1-4)GlcNAc(b1-6)]GalNAc
# Procedure, shortened: as §1
# [7] = molecular target: Fuc(a1-2)[GalNAc(a1-3)]Gal(b1-3)GalNAc(b1-3)Gal(a1-4)Gal(b1-4)Glc
# Procedure, shortened: as §1
# [8] = molecular target: Fuc(a1-2)[GalNAc(b1-3)]Gal
# Procedure, shortened: as §1
# [9] = molecular target: Fuc(a1-3)[Gal(b1-4)]GlcNAc(b1-3)Gal(b1-4)[Fuc(a1-3)]GlcNAc
# Procedure, shortened: as §1
# Fuc(b1-3)GlcNAc = molecular target: Fuc(b1-3)GlcNAc
# Procedure, shortened: as §1
# [10] = molecular target: Gal(a1-3)Gal(b1-3)[Fuc(a1-4)]GlcNAc(b1-2)Man(a1-3)[Gal(a1-3)Gal(b1-3)[Fuc(a1-4)]GlcNAc(b1-2)Man(a1-6)]Man(b1-4)GlcNAc(b1-4)GlcNAc
# Procedure, shortened: as §1
# [11] = molecular target: Gal(a1-3)[Gal(a1-4)]Gal(b1-4)GlcNAc
# Procedure, shortened: as §1
# [12] = molecular target: Gal(b1-3)GlcNAc(b1-3)Gal(b1-4)GlcNAc(b1-2)Man(a1-3)[Gal(b1-3)GlcNAc(b1-3)Gal(b1-4)GlcNAc(b1-2)Man(a1-6)]Man(b1-4)GlcNAc(b1-4)GlcNAc
# Procedure, shortened: as §1
# [13] = molecular target: Gal(b1-3)[Fuc(a1-4)]GlcNAc(b1-2)Man(a1-3)[Gal(b1-3)[Fuc(a1-4)]GlcNAc(b1-2)Man(a1-6)]Man(b1-4)GlcNAc(b1-4)[Fuc(a1-6)]GlcNAc
# Procedure, shortened: as §1
# [14] = molecular target: Gal(b1-3)[GlcNAc(b1-6)]GalNAc
# Procedure, shortened: as §1
# [15] = molecular target: Gal(b1-4)GalNAc(a1-3)[Fuc(a1-2)]Gal(b1-4)GlcNAc
# Procedure, shortened: as §1
# [16] = molecular target: Gal(b1-4)GlcNAc(b1-2)Man(a1-3)[Gal(b1-4)GlcNAc(b1-2)Man(a1-6)]Man(b1-4)GlcNAc(b1-4)[Fuc(a1-6)]GlcNAc
# Procedure, shortened: as §1
# [17] = molecular target: Gal(b1-4)GlcNAc(b1-2)[Gal(b1-4)GlcNAc(b1-6)]Man(a1-6)[Gal(b1-4)GlcNAc(b1-2)Man(a1-3)]Man(b1-4)GlcNAc(b1-4)[Fuc(a1-6)]GlcNAc
# Procedure, shortened: as §1
# [18] = molecular target: Gal(b1-4)GlcNAc(b1-3)Gal(b1-4)GlcNAc
# Procedure, shortened: as §1
# [19] = molecular target: Gal(b1-4)GlcNAc(b1-3)Gal(b1-4)GlcNAc(b1-2)Man(a1-3)[Gal(b1-4)GlcNAc(b1-3)Gal(b1-4)GlcNAc(b1-2)Man(a1-6)]Man(b1-4)GlcNAc(b1-4)GlcNAc
# Procedure, shortened: as §1
# [20] = molecular target: Gal(b1-4)GlcNAc(b1-3)Gal(b1-4)GlcNAc(b1-3)Gal(b1-4)GlcNAc(b1-3)Gal(b1-4)GlcNAc(b1-3)Gal(b1-4)GlcNAc(b1-3)Gal(b1-4)GlcNAc(b1-2)Man(a1-3)[Gal(b1-4)GlcNAc(b1-3)Gal(b1-4)GlcNAc(b1-3)Gal(b1-4)GlcNAc(b1-3)Gal(b1-4)GlcNAc(b1-3)Gal(b1-4)GlcNAc(b1-3)Gal(b1-4)GlcNAc(b1-2)Man(a1-6)]Man(b1-4)GlcNAc(b1-4)GlcNAc
# Procedure, shortened: as §1
# [21] = molecular target: Gal(b1-4)GlcNAc(b1-3)Gal(b1-4)GlcNAc(b1-3)[Gal(b1-4)GlcNAc(b1-3)Gal(b1-4)GlcNAc(b1-6)]GalNAc
# Procedure, shortened: as §1
# [22] = molecular target: Gal(b1-4)GlcNAc(b1-3)GalNAc
# Procedure, shortened: as §1
# Gal3S6S(b1-4)GlcNAc6S = molecular target: Gal3S6S(b1-4)GlcNAc6S
# Procedure, shortened: as §1
# GalNAc(a1-3)GalNAc = molecular target: GalNAc(a1-3)GalNAc
# Procedure, shortened: as §1
# GalNAc3S(b1-4)GlcNAc3S = molecular target: GalNAc3S(b1-4)GlcNAc3S
# Procedure, shortened: as §1
# GalNAc4S6S(b1-4)GlcNAc = molecular target: GalNAc4S6S(b1-4)GlcNAc
# Procedure, shortened: as §1
# Glc(a1-6)Glc(a1-6)Glc = molecular target: Glc(a1-6)Glc(a1-6)Glc
# Procedure, shortened: as §1
# GlcA(b1-6)Gal = molecular target: GlcA(b1-6)Gal
# Procedure, shortened: as §1
# [23] = molecular target: GlcA3S(b1-3)Gal(b1-4)GlcNAc(b1-3)Gal(b1-4)Glc
# Procedure, shortened: as §1
# [24] = molecular target: GlcNAc(a1-4)Gal(b1-4)GlcNAc(b1-3)Gal(b1-4)GlcNAc
# Procedure, shortened: as §1
# [25] = molecular target: GlcNAc(b1-3)Gal(b1-4)GlcNAc
# Procedure, shortened: as §1
# [26] = molecular target: GlcNAc(b1-3)Gal(b1-4)GlcNAc(b1-2)Man(a1-3)[GlcNAc(b1-3)Gal(b1-4)GlcNAc(b1-2)Man(a1-6)]Man(b1-4)GlcNAc(b1-4)[Fuc(a1-6)]GlcNAc
# Procedure, shortened: as §1
# [27] = molecular target: GlcNAc(b1-3)Gal(b1-4)GlcNAc(b1-3)Gal(b1-4)GlcNAc(b1-2)Man(a1-3)[GlcNAc(b1-3)Gal(b1-4)GlcNAc(b1-3)Gal(b1-4)GlcNAc(b1-2)Man(a1-6)]Man(b1-4)GlcNAc(b1-4)GlcNAc
# Procedure, shortened: as §1
# [28] = molecular target: GlcNAc(b1-3)Gal(b1-4)GlcNAc(b1-3)Gal(b1-4)GlcNAc(b1-3)Gal(b1-4)GlcNAc(b1-2)Man(a1-3)[GlcNAc(b1-3)Gal(b1-4)GlcNAc(b1-3)Gal(b1-4)GlcNAc(b1-3)Gal(b1-4)GlcNAc(b1-2)Man(a1-6)]Man(b1-4)GlcNAc(b1-4)[Fuc(a1-6)]GlcNAc
# Procedure, shortened: as §1
# Kdn(a2-3)Gal(b1-4)GlcNAc = molecular target: Kdn(a2-3)Gal(b1-4)GlcNAc
# Procedure, shortened: as §1
# Neu5Ac(a2-3)Gal = molecular target: Neu5Ac(a2-3)Gal
# Procedure, shortened: as §1
# [29] = molecular target: Neu5Ac(a2-3)Gal(b1-3)GalNAc(b1-3)Gal(a1-4)Gal(b1-4)Glc
# Procedure, shortened: as §1
# [30] = molecular target: Neu5Ac(a2-3)Gal(b1-3)GlcNAc(b1-3)Gal(b1-4)GlcNAc
# Procedure, shortened: as §1
# [31] = molecular target: Neu5Ac(a2-3)Gal(b1-3)GlcNAc(b1-6)GalNAc
# Procedure, shortened: as §1
# [32] = molecular target: Neu5Ac(a2-3)Gal(b1-4)GlcNAc(b1-3)Gal(b1-4)GlcNAc(b1-3)GalNAc
# Procedure, shortened: as §1
# [33] = molecular target: Neu5Ac(a2-3)Gal(b1-4)[Fuc(a1-3)]GlcNAc
# Procedure, shortened: as §1
# [34] = molecular target: Neu5Ac(a2-3)Gal(b1-4)[Fuc(a1-3)]GlcNAc(b1-3)Gal(b1-4)[Fuc(a1-3)]GlcNAc(b1-3)Gal(b1-4)[Fuc(a1-3)]GlcNAc
# Procedure, shortened: as §1
# [35] = molecular target: Neu5Ac(a2-3)Gal(b1-4)[Fuc(a1-3)]GlcNAc(b1-3)GalNAc
# Procedure, shortened: as §1
# [36] = molecular target: Neu5Ac(a2-3)[Neu5Ac(a2-6)]GalNAc
# Procedure, shortened: as §1
# [37] = molecular target: Neu5Ac(a2-6)Gal(b1-4)GlcNAc(b1-2)Man
# Procedure, shortened: as §1
# [38] = molecular target: Neu5Ac(a2-6)Gal(b1-4)GlcNAc(b1-2)Man(a1-3)[Gal(b1-4)GlcNAc(b1-2)Man(a1-6)]Man(b1-4)GlcNAc(b1-4)GlcNAc
# Procedure, shortened: as §1
# [39] = molecular target: Neu5Ac(a2-8)Neu5Ac(a2-3)Gal(b1-3)GalNAc(b1-4)[Neu5Ac(a2-3)]Gal(b1-4)Glc
# Procedure, shortened: as §1
# [40] = molecular target: Neu5Ac(a2-8)Neu5Ac(a2-3)[Gal(b1-3)GalNAc(b1-4)]Gal(b1-4)Glc
# Procedure, shortened: as §1
# [41] = molecular target: Neu5Ac(a2-8)Neu5Ac(a2-8)Neu5Ac(a2-8)Neu5Ac(a2-3)[GalNAc(b1-4)]Gal(b1-4)Glc
# Procedure, shortened: as §1
binder,measurement,setting,value
B1,glycan array binding signal (z-score),[1],0.479
same,glycan array binding signal (z-score),[2],0.735
same,glycan array binding signal (z-score),[3],3.43
same,glycan array binding signal (z-score),[4],0.249
same,glycan array binding signal (z-score),[5],-0.029
same,glycan array binding signal (z-score),[6],0.358
same,glycan array binding signal (z-score),[7],-0.49
same,glycan array binding signal (z-score),[8],-1.01
same,glycan array binding signal (z-score),[9],4.25
same,glycan array binding signal (z-score),Fuc(b1-3)GlcNAc,0.382
same,glycan array binding signal (z-score),[10],-0.237
same,glycan array binding signal (z-score),[11],-0.853
same,glycan array binding signal (z-score),[12],0.941
same,glycan array binding signal (z-score),[13],-0.731
same,glycan array binding signal (z-score),[14],-0.389
same,glycan array binding signal (z-score),[15],-0.41
same,glycan array binding signal (z-score),[16],-0.184
same,glycan array binding signal (z-score),[17],1.61
same,glycan array binding signal (z-score),[18],2.97
same,glycan array binding signal (z-score),[19],3.79
same,glycan array binding signal (z-score),[20],0.082
same,glycan array binding signal (z-score),[21],1.07
same,glycan array binding signal (z-score),[22],-0.205
same,glycan array binding signal (z-score),Gal3S6S(b1-4)GlcNAc6S,-0.392
same,glycan array binding signal (z-score),GalNAc(a1-3)GalNAc,3.12
same,glycan array binding signal (z-score),GalNAc3S(b1-4)GlcNAc3S,3.07
same,glycan array binding signal (z-score),GalNAc4S6S(b1-4)GlcNAc,-0.682
same,glycan array binding signal (z-score),Glc(a1-6)Glc(a1-6)Glc,-0.837
same,glycan array binding signal (z-score),GlcA(b1-6)Gal,0.841
same,glycan array binding signal (z-score),[23],-0.47
same,glycan array binding signal (z-score),[24],-0.549
same,glycan array binding signal (z-score),[25],-0.824
same,glycan array binding signal (z-score),[26],-0.235
same,glycan array binding signal (z-score),[27],2.48
same,glycan array binding signal (z-score),[28],4.18
same,glycan array binding signal (z-score),Kdn(a2-3)Gal(b1-4)GlcNAc,-0.086
same,glycan array binding signal (z-score),Neu5Ac(a2-3)Gal,-0.797
same,glycan array binding signal (z-score),[29],-0.636
same,glycan array binding signal (z-score),[30],0.189
same,glycan array binding signal (z-score),[31],-0.811
same,glycan array binding signal (z-score),[32],3.41
same,glycan array binding signal (z-score),[33],-0.083
same,glycan array binding signal (z-score),[34],-0.381
same,glycan array binding signal (z-score),[35],2.68
same,glycan array binding signal (z-score),[36],0.205
same,glycan array binding signal (z-score),[37],1.44
same,glycan array binding signal (z-score),[38],-0.887
same,glycan array binding signal (z-score),[39],-1.01
same,glycan array binding signal (z-score),[40],2.49
same,glycan array binding signal (z-score),[41],1.37
